# Source: PubChem BioAssay (National Center for Advancing Translational Sciences (NCATS))
# Mito fusion act = blocks mitochondrial division or promotes mitochondrial fusion | Potency, µM (doses to about 46.1 µM), for the others: at the highest dose growth rescue (activation), hits mostly activators | S. cerevisiae fusion-defective mutant growth rescue, CellTiterGlo 48 h | AID 485298 | 320,000 tested, 0.23% active; note: % of control where 0% means no effect; nearly all actives have a fitted effect of over 45% in size
#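 Luminescent cell viability in 1536-well qHTS format served as the measure of rescued growth in ts fusion-mutant S. cerevisiae cultured on non-fermentable YPEG for 48 hours at 37C.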
# Abeta yeast res = compounds reversing amyloid beta toxicity in yeast. Potency, µM (highest dose often 46.1 µM), actives largely listed as activators. yeast expressing A-beta42, growth rescue, OD600, 48 h; response scale: 0% DMSO, 100% iron-clioquinol control. 410,000 tested, 0.063% active; note: nearly all actives have a fitted effect of over 55% in size
#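 Yeast A-beta toxicity model in growth medium with pinned compounds, 48 h at 30 C; growth read as absorbance at 600 nm. Normalized to FeCl3/clioquinol equimolar mix (positive) and DMSO (negative).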
# FUS suppressor = FUS proteinopathy suppression in yeast. Potency, µM (series often up to 76.6 µM), actives largely listed as activators. AID 1347120. 390,000 tested, 0.24% active. S. cerevisiae FUS-expressing, growth rescue, OD600, 24 h;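 note: plate controls were DMSO vehicle for no effect and reference control for full effect; nearly all actives have a fitted effect of over 55% in size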
#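 Steps: raffinose overnight preculture; dilution to OD 0.005 in 2% galactose minimal medium; compound addition (concentration series); 24hr at 30C, 99% humidity; absorbance read at 600 nm.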
# aSyn yeast inh = rescues yeast growth from alpha-synuclein toxicity; AID 652106; Yeast expressing alpha-synuclein, growth rescue, BacTiter-Glo, 24 h; 370,000 tested, 0.14% active; Potency, µM (top dose mostly 46.1 µM), inactives show at the highest dose growth rescue (activation), hits mostly activators; note: % of control where 0% means no effect; nearly all actives have a fitted effect of over 65% in size
#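 Screening used galactose-induced yeast with toxic alpha-synuclein levels, exposed to compound for 24 hr at 30 deg C. Cell growth, read with BacTiter-Glo luminescence, gave the measured signal.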
# TDP-43 yeast inh = rescues yeast growth from TDP-43 toxicity; TDP-43 expressing yeast growth rescue, BacTiter-Glo, 24 h; Potency, µM (doses to about 46.1 µM), without a hit: at the highest dose growth rescue (activation), most hits filed as activators; 410,000 tested, 1.8% active; AID 652104; note: % of control where 0% means no effect; nearly all actives have a fitted effect of over 50% in size
#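 Yeast cells expressing TDP-43 under galactose induction are exposed to compounds for 24 hr at 30 deg C. BacTiter-Glo luminescence measures growth, so protective compounds score as activators.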
# Active calls of the source: *; i = inactive; ? = inconclusive; . = no result shown; ! = not confirmed by another sample; [ ] = another dose, or the depositor's remark. In the library only some 2.2% were active in any assay of this set; here they are far more common. Calls come from the whole dose curve; as a rule, active = well fitted curve in the direction sought with a large enough effect; inconclusive = small, poorly fitted or top-dose-only effect, or another doubt; inactive = no such curve, though single readings can be large; an effect the other way counts as inactive or inconclusive. Potency is the fitted concentration of half-maximal effect.
SMILES,Mito fusion act,Abeta yeast res,FUS suppressor,aSyn yeast inh,TDP-43 yeast inh
COc1cc2[nH]c(C(=O)N3CCN(c4ccccc4F)CC3)cc2c(OC)c1OC,-17%,i,i,13%,35µM*
O=c1cc(-c2ccccc2)n2c(SCc3c(F)cccc3Cl)nnc2[nH]1,.,i,i,.,6%
CCOc1ccccc1N(CC)C(=O)c1cc2c(=O)n(CC)c3ccccc3c2s1,.,i,32µM*,.,12%
COc1cccc(CNC(=O)c2ccc3oc(=O)n(Cc4ccccc4)c3c2)c1,.,?,i,.,25µM*
O=C(O)CNC(=S)N(Cc1ccccc1)Cc1cccs1,-5%,i,i,1%,-13%[1.82 µM]
CCCC[C@]12Cc3cc(C#N)ccc3C(O1)c1c(cc(C)n(Cc3ccccc3)c1=O)O2,0%[9.22 µM],.,.,.,.
Cc1ccccc1CNC(=O)Nc1ccc2c(c1)N(C)C(=O)c1ccccc1S2,.,i,?,.,-7%
O=C(C[n+]1cccc2cc(Cl)ccc21)c1ccc2c(c1)CCCC2,.,.,.,1%,.
CCOC(=O)N1CCN(Cc2nc3cc(NC(=O)c4ccccc4Cl)ccc3n2C(C)C)CC1,.,i,i,.,-3%
CCn1c(SCC(=O)Nc2nc(-c3ccc(C)cc3)cs2)nnc1-c1ccccc1O,?,i,i,-3%,20µM*
O=c1nc2c(O)cccn2c2c1c(=O)[nH]c1ccccc12,-3%,i,i,-5%,5%
Cc1cc(Oc2ccc(Cl)cc2Cl)nc(C#N)n1,.,.,.,3%,.
COc1ccccc1NC(=O)c1c(C)nn(-c2ccccc2)c1Cl,-5%,i,i,0%,25µM*
O=C(c1ccccc1)C1CCN(C(=O)c2c(F)cccc2F)CC1,4%,i,i,8%,11µM*
Cc1ccc(-c2ccc(CN3C(C)C(=O)N(Cc4cn(Cc5ccco5)nn4)CCS3(=O)=O)cc2)c(C)c1 (stereo not given),.,i,?,?,35µM*
Cc1ccc(C(CC(=O)Nc2ccc(C)cc2C)N2Cc3ccccc3C2=O)cc1 (stereo not given),.,i,?,2%,11%
CC(=O)N(c1ccc2oc(=O)sc2c1)S(=O)(=O)c1cccs1,-1%,i,28µM*,-2%,25%
CC(=O)N1CCN(C(=O)C2CCCN(C(=O)c3ccc4c(c3)NC(=O)CS4)C2)CC1 (stereo not given),.,.,i,.,.
CCN1/C(=C(\O)c2ccccc2)C(=O)c2ccccc2S1(=O)=O,15%,i,i,4µM*,?
O=C1N(c2ccccc2)CC2CC(c3ccccc3)N3CCCC123 (stereo not given),.,.,i,.,.
N#Cc1nc(-c2ccc(OCc3ccccc3Cl)cc2)oc1N1CCC(C(N)=O)CC1,.,.,.,2%,.
CCOC(=O)c1cc(OC(=O)c2ccc(OC)c(OC)c2)n(-c2ccccc2)n1,.,i,i,-30%,0%
O=C(Nc1cc(Cl)ccc1F)C1CCCN1S(=O)(=O)c1cccc2cccnc12 (stereo not given),.,.,i,.,.
Cc1cccc(S(=O)(=O)NC(=O)C2(C)CCN2C(=O)c2ccccc2CCc2ccccc2)c1 (stereo not given),.,i,i,-15%,16µM*
COc1ccc(NC(=O)c2c(C)nn(-c3ccccc3)c2Cl)cc1,1%,i,i,-7%,22%
SMILES,Mito fusion act,Abeta yeast res,FUS suppressor,aSyn yeast inh,TDP-43 yeast inh
Cc1ccnc(NC(=S)NC(=O)c2cccs2)c1,-3%,i,.,-7%,16µM*
O=C(COc1ccc(-c2ccccc2)cc1)Nc1cccnc1,?,i,i,-9%,22µM*
S=C(NCc1ccccc1)N1CCc2ccccc2C1,2%,i,i,3%,11µM*
CC(=O)NC1CC2CCCC(C1)N2S(=O)(=O)c1cccc(F)c1 (stereo not given),6%,i,32µM*,-1%,-5%
COc1ccc(NC(=O)CN(C)C(=O)c2cn(-c3ccccc3)nc2-c2ccc(F)cc2)cc1,25%,i,?,-11%,25µM*
Cc1ccc(C(=O)NC(C#N)=C(Cl)Cl)cc1,-11%,i,i,6%,11µM*
COc1ccc(CNc2ccc(C)cc2)cc1Br,-1%,i,i,1%,18µM*
CCC[C@H]1[C@@H](OC(=O)N2CCCC2)CC[C@@]23CCCN2C(=O)CCC[C@@H]13,.,.,i,.,.
Cn1nc(-c2ccccc2F)c2cc(C(=O)Nc3ccc4c(c3)OCCO4)sc21,9%,i,i,4%,16µM*
O=C(c1ccc(Cl)cc1)N1CCN(c2ccc([N+](=O)[O-])c3ncccc23)CC1,23µM*,.,.,12%,.
COc1ccc2c(c1)C1=NN(/C(C)=C\C(C)=O)C(c3ccccc3)C1CC2 (stereo not given),13%,i,?,-3%,18%
COc1ccc(CNC(=O)CSCc2cnn(-c3ccccc3)c2-n2cccc2)cc1,6%,i,i,11%,?
COc1ccc(/C=C/C(=O)c2ccccn2)cc1,11%,i,i,-9%,-1%[9.22 µM]
CCOC(=O)C1CCN(C(=O)c2cc3cc(Cl)ccc3[nH]2)CC1,-11%,i,i,1%,16µM*
COc1ccc(S(=O)(=O)NCCc2sc(C)nc2C)cc1F,.,i,i,7%,13%
O=C(Cc1ccccc1[N+](=O)[O-])OCC(=O)c1ccccc1Br,.,i,i,2%,13µM*
S=C(Nc1ccc2nsnc2c1)NC1CCCCC1,?,i,.,-13%,13µM*
Cc1cc(=O)[nH]c(SCC(=O)NCc2ccc3c(c2)OCO3)n1,-5%,i,i,-7%,-21%
CCc1nc2ccc(C(=O)Nc3cc(-c4ccccc4)ccc3OC)cn2c1N(CC)CCN(C)C,.,i,i,-4%,9%
O=c1c2ccccc2nc(/C=C/c2cccc(Br)c2)n1CCCO,11µM*,i,i,0%,14%
Cc1ccc(-c2csc(NC(=O)CSc3nc(C)cs3)n2)cc1,3%,i,i,-5%,?
CCCCn1nnnc1C(c1ccccc1)N1CCN(c2c(Cl)cncc2Cl)CC1 (stereo not given),.,i,i,-1%,22µM*
O=[N+]([O-])c1cc(F)c2cccnc2c1O,-20%,?,i,?,4µM*
CC(C(=O)NCCCc1ccccc1)n1cccc1C(=O)c1ccccc1 (stereo not given),22µM*,i,i,6%,?
O=C(O)c1ccc(S(=O)(=O)NCc2ccc3c(c2)OCO3)cc1,-7%,i,i,-3%,-4%
